What all share (test): universal protein binding microarray (PBM); transcription factors of Arabidopsis thaliana; high values mean tight binding
Test [1] has as its target T1, GST-ANAC092(1-176) (Arabidopsis thaliana, UniProt Q9FKA0 1-176).
T1 sequence: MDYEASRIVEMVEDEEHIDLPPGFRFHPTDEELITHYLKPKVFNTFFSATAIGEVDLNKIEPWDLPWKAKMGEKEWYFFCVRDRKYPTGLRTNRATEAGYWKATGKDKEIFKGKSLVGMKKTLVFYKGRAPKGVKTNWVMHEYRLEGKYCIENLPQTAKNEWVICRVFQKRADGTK
Particulars: protein: recombinant; tags: GST; chain copies: 2; dsDNA, one strand shown. A digest of the protocol: (§1)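 Protein amounts were determined by A280 or anti-GST western blot after glutathione–Sepharose 4B purification of GST-tagged proteins induced in cells, with zinc acetate included for zinc-finger proteins. Duplicate runs at 200 to 500 nM final were done on custom all-10-mer Agilent 4 × 180K arrays made double-stranded by primer extension. The normalised enrichment score (E-score) over gapped and ungapped 8-mers is the measure of binding.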

Test [2] addresses T2, GST-ANAC019 NAC domain (Arabidopsis thaliana, UniProt Q9C932 14-162).
T2 sequence: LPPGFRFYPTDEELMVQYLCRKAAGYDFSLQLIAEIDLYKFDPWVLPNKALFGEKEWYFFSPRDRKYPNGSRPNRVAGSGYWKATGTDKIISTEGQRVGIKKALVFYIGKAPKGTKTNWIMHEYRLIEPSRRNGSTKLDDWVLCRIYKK
Particulars: protein: recombinant; tags: GST; chain copies: 2; dsDNA, one strand shown. A digest of the protocol:
as §1

Test [3] deals with T3, GST-ATAF1 NAC domain (Arabidopsis thaliana, UniProt Q39013 7-158).
T3 sequence: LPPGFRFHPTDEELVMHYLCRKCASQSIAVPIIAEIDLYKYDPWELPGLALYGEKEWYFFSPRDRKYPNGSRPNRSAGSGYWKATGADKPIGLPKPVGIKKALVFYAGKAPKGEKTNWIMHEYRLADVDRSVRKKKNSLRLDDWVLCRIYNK
To be noted: protein: recombinant; tags: GST; chain copies: 2; dsDNA, one strand shown. In short, it runs like this: as §1

The target in test [4] is T4, GST-ANAC092(1-285) full length (Arabidopsis thaliana, UniProt Q9FKA0 1-285).
T4 sequence: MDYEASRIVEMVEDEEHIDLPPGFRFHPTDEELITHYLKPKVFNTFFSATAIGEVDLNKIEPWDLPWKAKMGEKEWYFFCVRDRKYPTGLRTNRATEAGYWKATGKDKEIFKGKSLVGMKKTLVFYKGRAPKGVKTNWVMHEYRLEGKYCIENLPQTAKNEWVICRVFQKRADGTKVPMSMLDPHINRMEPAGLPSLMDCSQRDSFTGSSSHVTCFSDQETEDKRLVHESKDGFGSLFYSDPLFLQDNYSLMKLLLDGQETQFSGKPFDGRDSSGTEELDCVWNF
Particulars: protein: recombinant; tags: GST; chain copies: 2; dsDNA, one strand shown. A digest of the protocol:
as §1

For test [5], the target named is T5, GST-NAP(1-166) (Arabidopsis thaliana, UniProt O49255 1-166).
T5 sequence: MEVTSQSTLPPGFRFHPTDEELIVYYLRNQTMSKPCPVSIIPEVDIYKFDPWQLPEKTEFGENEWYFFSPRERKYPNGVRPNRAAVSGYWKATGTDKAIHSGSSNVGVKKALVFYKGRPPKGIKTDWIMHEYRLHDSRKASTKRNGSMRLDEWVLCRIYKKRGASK
To be noted: protein: recombinant; tags: GST; chain copies: 2; dsDNA, one strand shown. In short, it runs like this: as §1

Test [6] has as its target T6, GST-NST2(1-184) (Arabidopsis thaliana, UniProt Q9M274 1-184).
T6 sequence: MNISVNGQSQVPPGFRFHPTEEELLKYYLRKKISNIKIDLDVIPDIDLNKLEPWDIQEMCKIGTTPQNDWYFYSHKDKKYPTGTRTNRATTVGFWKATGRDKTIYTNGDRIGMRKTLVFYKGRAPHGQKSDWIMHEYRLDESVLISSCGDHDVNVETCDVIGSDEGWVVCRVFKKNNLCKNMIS
Particulars: protein: recombinant; tags: GST; chain copies: 2; dsDNA, one strand shown. A digest of the protocol: as §1

For test [7], the target named is T7, GST-SND1(1-203) (Arabidopsis thaliana, UniProt Q9LPI7 1-203).
T7 sequence: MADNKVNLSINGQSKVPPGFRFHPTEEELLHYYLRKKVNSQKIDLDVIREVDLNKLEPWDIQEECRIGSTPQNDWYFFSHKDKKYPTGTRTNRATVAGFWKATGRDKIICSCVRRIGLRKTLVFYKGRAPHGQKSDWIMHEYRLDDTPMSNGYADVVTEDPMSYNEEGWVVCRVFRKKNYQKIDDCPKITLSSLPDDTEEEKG
To be noted: protein: recombinant; tags: GST; chain copies: 2; dsDNA, one strand shown. A digest of the protocol: as §1

In test [8] the target is T8, GST-VND7 NAC domain (Arabidopsis thaliana, UniProt Q9C8W9 9-158).
T8 sequence: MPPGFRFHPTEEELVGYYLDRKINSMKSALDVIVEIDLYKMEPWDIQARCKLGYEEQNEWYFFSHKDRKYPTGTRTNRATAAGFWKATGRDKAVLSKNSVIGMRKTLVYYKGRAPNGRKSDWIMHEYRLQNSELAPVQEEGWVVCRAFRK
Particulars: protein: recombinant; tags: GST; chain copies: 2; dsDNA, one strand shown. A digest of the protocol: as §1

Test [9] concerns the target GST-NTL6(1-168) (Arabidopsis thaliana, UniProt Q9SCK6 1-168). To be noted: protein: recombinant; tags: GST; chain copies: 2; dsDNA, one strand shown. In short, it runs like this:
as §1

For test [10], the target named is T9, GST-ANAC055(1-171) (Arabidopsis thaliana, UniProt Q9LDY8 1-171).
T9 sequence: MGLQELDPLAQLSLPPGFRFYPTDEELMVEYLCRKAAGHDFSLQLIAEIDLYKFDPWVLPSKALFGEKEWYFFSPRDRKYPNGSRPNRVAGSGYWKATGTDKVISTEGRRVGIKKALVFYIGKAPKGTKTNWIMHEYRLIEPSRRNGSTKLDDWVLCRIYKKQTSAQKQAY
To be noted: protein: recombinant; tags: GST; chain copies: 2; dsDNA, one strand shown. In short, it runs like this:
as §1

Test [11] deals with T10, GST-NTL8 NAC domain (Arabidopsis thaliana, UniProt Q9XIN7 14-156).
T10 sequence: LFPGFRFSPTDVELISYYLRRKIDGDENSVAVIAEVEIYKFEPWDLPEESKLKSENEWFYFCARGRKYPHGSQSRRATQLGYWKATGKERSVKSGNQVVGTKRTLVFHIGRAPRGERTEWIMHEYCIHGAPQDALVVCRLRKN
Particulars: protein: recombinant; tags: GST; chain copies: 2; dsDNA, one strand shown. A digest of the protocol: as §1

For test [12], the target named is GST-WRKY1(266-371) (Arabidopsis thaliana, UniProt Q9SI37 266-371). To be noted: protein: recombinant; tags: GST; dsDNA, one strand shown. In short, it runs like this: as §1
Sequence of GST-WRKY1(266-371) (Q9SI37 266-371): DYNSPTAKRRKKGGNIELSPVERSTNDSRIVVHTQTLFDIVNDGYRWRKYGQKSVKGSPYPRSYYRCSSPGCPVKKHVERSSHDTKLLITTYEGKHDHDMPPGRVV

Sequence of GST-NTL6(1-168) (Q9SCK6 1-168): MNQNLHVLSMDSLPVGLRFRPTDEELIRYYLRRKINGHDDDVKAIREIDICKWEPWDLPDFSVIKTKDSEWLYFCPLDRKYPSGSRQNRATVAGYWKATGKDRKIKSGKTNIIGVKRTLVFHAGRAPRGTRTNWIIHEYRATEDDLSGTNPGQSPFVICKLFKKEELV

As for AAGCACGC, the binding signal in [1] is 0.32 E-score; in test [2] it was 0.127 E-score; in [3], 0.121 E-score; in test [4], 0.407 E-score; in test [5] it was 0.0699 E-score; in test [6], 0.0521 E-score. Also, the figures for the binding signal in [7] and in test [8] were 0.21 E-score and 0.0817 E-score, respectively.
With TCGCGTAA, the binding signal in test [1] was found to be 0.283 E-score; in test [9], 0.0668 E-score; in test [10], 0.0885 E-score; in [3], 0.141 E-score; in [4] it was 0.385 E-score; in [6], 0.259 E-score. In addition, the binding signal in [7] came out at 0.459 E-score; in test [8], 0.14 E-score.
Turning to CTTTCCTC, the binding signal worked out at 0.0932 E-score in test [1]; 0.104 E-score in [9]; 0.0599 E-score in test [2]; 0.0748 E-score in test [10]; 0.453 E-score in [11]; 0.147 E-score in [7]. Moreover, in test [8], the binding signal stood at 0.0728 E-score.
As for CTTGCTTC, the binding signal in test [1] was determined as 0.288 E-score; in test [9], 0.295 E-score; in test [2] it was 0.0507 E-score; in [4], 0.368 E-score; in [6] it was 0.204 E-score; in test [11], 0.303 E-score. Also, the binding signal in test [7] was determined as 0.403 E-score; in test [8], 0.0829 E-score.
For the sequence ACGCTTCC, the binding signal in [1] amounted to 0.334 E-score; in [9], 0.0789 E-score; in test [2], 0.171 E-score; in [10] it was 0.106 E-score; in test [3], 0.139 E-score; in test [4], 0.402 E-score. Further, the binding signal in [5] came to 0.0721 E-score; in test [6] it was 0.206 E-score; in test [7], 0.296 E-score; in test [8], 0.151 E-score.
For AGGAAAGC, the binding signal in [1] worked out at 0.23 E-score; in test [9], 0.253 E-score; in test [2], 0.214 E-score; in test [10] it was 0.119 E-score; in [3] it was 0.124 E-score; in test [4], 0.0813 E-score. Moreover, the binding signal in test [5] was found to be 0.0763 E-score; in test [6] it was 0.0888 E-score; in test [11], 0.436 E-score; in test [7], 0.188 E-score; in test [8] it was 0.177 E-score.
For the sequence GGCGTCAA, the binding signal in test [7] was 0.0673 E-score; in [12], 0.401 E-score.
For AAACCCTC, the binding signal is 0.141 E-score in [9]; 0.0591 E-score in test [2]; 0.134 E-score in [10]; 0.0744 E-score in test [5]; 0.414 E-score in [11]; 0.101 E-score in [7]. Further, the binding signal in [8] stood at 0.1 E-score.
With ACGCTATC, the binding signal in [1] turned out to be 0.43 E-score; in test [2] it was 0.106 E-score; in [3] it was 0.0721 E-score; in [4] it was 0.454 E-score; in test [5], 0.104 E-score; in test [6], 0.303 E-score. Besides, the binding signal in test [7] stood at 0.431 E-score; in [8], 0.0789 E-score.
Consider CCCCACCC, for which the binding signal in test [1] stood at 0.209 E-score; in [9] it was 0.274 E-score; in [2], 0.177 E-score; in test [10] it was 0.0515 E-score; in test [3], 0.234 E-score; in [4], 0.278 E-score. Also, the binding signal in [6] came out at 0.182 E-score; in [11] it was 0.277 E-score; in [7], 0.272 E-score; in test [8], 0.171 E-score.
Turning to GAAGGAAA, the binding signal in test [1] is 0.243 E-score; in test [9] it was 0.455 E-score; in test [2] it was 0.118 E-score; in test [10] it was 0.184 E-score; in test [3], 0.096 E-score; in test [4], 0.131 E-score. Moreover, the binding signal stood at 0.214 E-score in test [6], 0.485 E-score in [11], 0.234 E-score in test [7] and 0.108 E-score in test [8].
For the sequence CCAAGTCA, the binding signal in [7] worked out at 0.0686 E-score; in [12], 0.426 E-score.
For the sequence AGGGGAAA, the binding signal in [1] worked out at 0.191 E-score; in test [9], 0.14 E-score; in test [2] it was 0.112 E-score; in [4] it was 0.0577 E-score; in test [5], 0.101 E-score; in test [11] it was 0.412 E-score. Also, the binding signal in test [7] came to 0.0998 E-score; in [8] it was 0.132 E-score.
For the sequence TGACTTAA, the binding signal was found to be 0.342 E-score in test [9]; 0.107 E-score in test [3]; 0.102 E-score in [4]; 0.183 E-score in test [6]; 0.249 E-score in test [7]; 0.089 E-score in [8]. In addition, the binding signal in [12] is 0.427 E-score.
On to TGAAGGAA, for which the binding signal is 0.108 E-score in test [1]; 0.379 E-score in test [9]; 0.0877 E-score in test [2]; 0.0856 E-score in test [10]; 0.0713 E-score in [3]; 0.0772 E-score in test [4]. The binding signal in test [6] came out at 0.197 E-score; in test [11], 0.469 E-score; in [7], 0.342 E-score; in test [8] it was 0.0645 E-score.

The record behind these values is PMC4081100, “A DNA-binding-site landscape and regulatory network analysis for NAC transcription factors in Arabidopsis thaliana”.
